Records with an inconclusive call do not appear. Activity calls are given as the source filed them. Unless noted, calls come from the whole dose curve; as a rule, active = well fitted curve in the direction sought with a large enough effect; inconclusive = small, poorly fitted or top-dose-only effect, or another doubt; inactive = no such curve, though single readings can be large; an effect the other way counts as inactive or inconclusive.

Experiment [1] is described as follows: P-glycoprotein substrates identified in KB-3-1 adenocarcinoma cell line, qHTS therapeutic library screen (AID 1346986). Note: nearly all actives have a fitted effect of over 60% in size.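 Note: potency is the fitted concentration of half-maximal effect; potency is for cytotoxicity meaning loss of cell viability.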 The gist of the method:
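Resistance attributable to P-gp was assessed by comparing AC50 in KB-8-5-11 with parental KB-3-1 and by tariquidar reversal. Cells were exposed 72 h and viability read by CellTiter-Glo.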
A general note: In qHTS, concentration-response curves come from the screen itself.

Experiment [2] in a line: P-glycoprotein substrates identified in KB-8-5-11 adenocarcinoma cell line, qHTS therapeutic library screen (AID 1346987). Note: nearly all actives have a fitted effect of over 65% in size. Note: potency is the fitted concentration of half-maximal effect. The essentials: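 KB-8-5-11, a colchicine-selected P-gp-overexpressing KB-3-1 subline, was grown without colchicine for the assay. Cells were seeded at 500 cells/well, dosed in concentration-response and incubated 72 h at 37 degree C, 5% CO2. Viability was read by CellTiter-Glo luminescence.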

Experiment [3] in a line: Primary qHTS for inhibitors of nuclear receptor binding SET domain protein 2 (NSD2) in an isogenic RCH-ACV NSD2 p.E1099K mutant (9B) (AID 1645876). Note: nearly all actives have a fitted effect of over 70% in size. Note: potency is the fitted concentration of half-maximal effect.
Experiment [4] is described as follows: Primary qHTS for inhibitors of nuclear receptor binding SET domain protein 2 (NSD2) in an RCH-ACV wild type WT cells (2C) (AID 1645877). Note: nearly all actives have a fitted effect of over 70% in size. Note: potency is the fitted concentration of half-maximal effect.
The target in experiment [5] is Glutathione peroxidase 1 (Homo sapiens) (UniProt P07203). Put plainly: Primary qHTS Assay for Inhibitors of Recombinant Selenoprotein Glutathione Peroxidase 1 (GPX1) (AID 1845191). Note: nearly all actives have a fitted effect of over 65% in size. Note: potency is the fitted concentration of half-maximal effect. The essentials:
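Recombinant GPX1 (10 nM final) was preincubated with compound for 30 min at room temperature, then reacted with 1 mM GSH, 0.5 mM CHP, 0.5 mM NADPH and 100 nM glutathione reductase; NADPH fluorescence (340/450 nm) was read at 0 and 15 min.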

Experiment [6] has as its target Catechol O-methyltransferase (Homo sapiens) (UniProt P21964). Nature of the experiment: Confirmatory Screen for Target Class Profiling of Small Molecule Inhibitors of Methyltransferases (AID 1745852; calls by dose curve; note: potency is the fitted concentration of half-maximal effect). As to conditions: MTase-Glo luminescence, SAH detection, recombinant enzyme; measured here: COMT max response; stronger effect = lower value.
Experiment [7] concerns the target Guanidinoacetate N-methyltransferase (Homo sapiens) (UniProt Q14353). Described as above. As to conditions: activity change, negative = inhibition: at 57.3 µM (top of the series) unless noted.
Experiment [8] deals with Nicotinamide N-methyltransferase (Homo sapiens) (UniProt P40261). Described as above. As to conditions: MTase-Glo luminescence, SAH detection, recombinant enzyme; measured here: NNMT max response; stronger effect = lower value.
The target of experiment [9] is Phenylethanolamine N-methyltransferase (Homo sapiens) (UniProt P11086). The experiment is described as above. As to conditions: MTase-Glo luminescence, SAH detection, recombinant enzyme; measured here: PNMT max response; stronger effect = lower value.
Experiment [10] is described as follows: NCATS anti-infectives library activity on HEK293 viability as a counter-qHTS vs the C. elegans viability qHTS (AID 1745854).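 Note: HEK293 cells exposed to compounds for 24 hr before the viability read; % is set by controls: 0 for no effect and ±100 for the full control effect.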 The essentials: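 HEK293 cells (1,500/well) exposed 24 hr at 37C to 1:5 titrations, up to 41.7 uM final; counter-screen to a C. elegans viability qHTS. Viability by CellTiter-Glo luminescence after 10 min at room temperature; digitonin as control.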

The nature of experiment [11]: qHTS drug screen for cell cycle checkpoint inhibitors in PARPi-resistant BRCA-mutant ovarian cancer cell lines. (AID 1963452; calls by dose curve). As to conditions: PEO1/OlaR viability, CellTiter-Glo luminescence, 96 h, stronger effect = lower value. The gist of the method:
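PEO1, PEO4 and PEO1/OlaR ovarian cancer cells, 600 per well, exposed 96 h at 37C to a dilution series. Viability read by CellTiter-Glo luminescence, normalized to DMSO and empty wells; activity summarized as Z-AUC.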

The nature of experiment [12]: qHTS to identify inhibitors of the type 1 interferon - major histocompatibility complex class I in skeletal muscle: primary screen against the NCATS Mechanism Interrogation Plate v5.0 (MIPE) Libary (AID 1347411). Note: potency is the fitted concentration of half-maximal effect; nearly all actives have a fitted effect of over 65% in size. The essentials:
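Immortalized human myoblasts (C25cl48) with HiBit knocked into endogenous HLA-B*08:01 were stimulated with 4 ng/ml IFN-beta and given compounds in 11-point 1:3 titration from 46 uM. After 24 h at 37 C, lytic HiBiT luminescence was read.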

Experiment [13] deals with Phospholipid hydroperoxide glutathione peroxidase GPX4 (Homo sapiens) (UniProt P36969). Put plainly: Primary qHTS Assay for Inhibitors of Recombinant Selenoprotein Glutathione Peroxidase 4 (GPX4) (AID 1845192). Note: % is set by controls: 0 for no effect and ±100 for the full control effect; nearly all actives have a fitted effect of over 65% in size. As to conditions: outcome: dose series up to 50 µM unless noted. The gist of the method: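 GR-coupled readout: 100 nM GR, 1 mM GSH, 0.5 mM NADPH; NADPH fluorescence (ex 340/em 450 nm) read at t=0 and after 15 min RT. GPX4 200 nM, preincubated 30 min with compound; substrate 0.5 mM CHP.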

The mark [14] stands for this setting: measured here: PEO1 parental Z-AUC.

Phenylethanolamine N-methyltransferase (Homo sapiens), sequence (P11086 whole entry, looked up): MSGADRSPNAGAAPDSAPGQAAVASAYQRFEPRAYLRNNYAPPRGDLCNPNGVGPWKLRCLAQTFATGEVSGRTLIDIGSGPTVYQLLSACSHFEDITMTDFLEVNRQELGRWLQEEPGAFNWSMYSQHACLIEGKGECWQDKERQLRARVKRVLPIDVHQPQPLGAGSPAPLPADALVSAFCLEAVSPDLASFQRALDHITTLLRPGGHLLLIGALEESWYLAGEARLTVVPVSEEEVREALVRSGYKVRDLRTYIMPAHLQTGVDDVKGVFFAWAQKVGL
Catechol O-methyltransferase (Homo sapiens), sequence (P21964 whole entry, looked up): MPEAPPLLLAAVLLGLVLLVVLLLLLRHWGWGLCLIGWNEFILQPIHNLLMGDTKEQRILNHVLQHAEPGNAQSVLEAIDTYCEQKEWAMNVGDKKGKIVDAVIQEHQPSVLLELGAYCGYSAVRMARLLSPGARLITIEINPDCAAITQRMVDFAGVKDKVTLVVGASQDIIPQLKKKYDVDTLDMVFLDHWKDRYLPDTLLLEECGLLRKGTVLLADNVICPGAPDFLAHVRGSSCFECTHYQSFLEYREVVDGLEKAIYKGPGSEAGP
Nicotinamide N-methyltransferase (Homo sapiens), sequence (P40261 whole entry, looked up): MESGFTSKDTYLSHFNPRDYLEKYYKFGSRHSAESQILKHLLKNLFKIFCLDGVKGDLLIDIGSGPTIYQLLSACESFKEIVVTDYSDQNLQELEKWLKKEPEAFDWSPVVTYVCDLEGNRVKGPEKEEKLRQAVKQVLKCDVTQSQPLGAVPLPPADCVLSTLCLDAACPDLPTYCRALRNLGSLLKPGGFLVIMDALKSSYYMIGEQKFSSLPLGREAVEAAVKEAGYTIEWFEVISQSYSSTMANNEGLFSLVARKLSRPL
Glutathione peroxidase 1 (Homo sapiens), sequence (P07203 whole entry, looked up): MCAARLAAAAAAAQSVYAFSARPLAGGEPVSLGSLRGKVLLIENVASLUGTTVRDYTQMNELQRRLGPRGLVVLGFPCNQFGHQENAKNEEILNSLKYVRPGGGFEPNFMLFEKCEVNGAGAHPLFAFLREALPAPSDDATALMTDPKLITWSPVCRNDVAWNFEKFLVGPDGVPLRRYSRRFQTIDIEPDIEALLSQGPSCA
Phospholipid hydroperoxide glutathione peroxidase GPX4 (Homo sapiens), sequence (P36969 whole entry, looked up): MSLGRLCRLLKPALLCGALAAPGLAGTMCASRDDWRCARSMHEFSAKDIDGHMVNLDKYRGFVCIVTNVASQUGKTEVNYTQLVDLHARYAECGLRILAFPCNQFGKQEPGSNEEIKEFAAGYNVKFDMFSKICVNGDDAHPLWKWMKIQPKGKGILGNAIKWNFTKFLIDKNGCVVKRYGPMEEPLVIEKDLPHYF

Regarding `C=CC(=O)Nc1cccc(Nc2nc(Nc3ccccc3)ncc2C)c1`, the Potency in [1] is 18.4 µM (active); in experiment [2], 13 µM (active); in experiment [3], 8.2 µM (active); in experiment [4] it was 8.2 µM (active). Besides, the Potency entry in experiment [5] is “inactive”.
Regarding `CN(C)CC(=O)N1CCC[C@@H](n2nc(-c3ccc(Oc4ccccc4)cc3)c3c(N)ncnc32)C1`, the Potency in [1] was 20.6 µM (active); in experiment [2], 20.6 µM (active); in [3], 1.64 µM (active); in experiment [4], 1.64 µM (active). Besides, the Potency entry in [5] was “inactive”.
Turning to `C[C@@H](Oc1cc(-n2cnc3ccc(OC4CCN(C)CC4)cc32)sc1C(N)=O)c1ccccc1Cl`, the Potency in experiment [1] was 0.0184 µM (active); in experiment [2] it was 0.461 µM (active); in experiment [3], 0.0411 µM (active); in experiment [4], 0.058 µM (active); in experiment [7], 8.57 µM (active). The results for the activity in experiment [6], in experiment [8] and in experiment [9] were -96.8%, -85.5% and -96.2%, respectively. In addition, the Potency entry in [5] was “inactive”.
For `COC(=O)C#Cc1ccc([N+](=O)[O-])cc1`, the Potency was 13 µM (active) in experiment [1], 18.4 µM (active) in [2], 4.61 µM (active) in experiment [3] and 4.11 µM (active) in [4]. Also, the Potency entry in [5] was “inactive”.
Take `CC1=CC(=O)C(C(C)C)=CC1=O`: the Potency entry in experiment [1], in experiment [2] and in experiment [5] was “inactive” each time. The Potency in experiment [3] was 14.6 µM (active); in [4], 6.51 µM (active).
Turning to `CCOC(=O)c1c2c3c(cccc3[nH]c1=O)C(=O)c1ccccc1-2`, the Potency result in experiment [1], in [2], in experiment [3], in [4] and in experiment [5] was “inactive” in each case.
Regarding `O=C(Nc1cccc(Nc2cc(Nc3cccc(C(F)(F)F)c3)ncn2)c1)C1CC1`, the Potency was 0.92 µM (active) in [1]; 0.92 µM (active) in [2]; 0.731 µM (active) in [3]; 0.92 µM (active) in [4]; 21.5 µM (active) in [7]. The activity in experiment [6] is -58%; in experiment [8] it was -68.1%; in [9] it was -61.4%. For the same compound, in [5], the Potency entry was “inactive”.
For the compound `CC(CCc1ccccn1)(CCc1ccccn1)C(=O)c1ccccc1`, the Potency result in [1], in experiment [2], in [3], in experiment [4] and in experiment [5] was “inactive” throughout.
Consider `CN(C)CCCNc1c2ccccc2nc2c1[nH]c1ccccc12`, for which the Potency was 1.84 µM (active) in experiment [1]; 2.31 µM (active) in experiment [2]; 1.84 µM (active) in experiment [3]; 2.06 µM (active) in [4]; 22.7 µM (active) in experiment [5].
On to `COC[C@H](C)Oc1cc(O[C@@H](C)Cc2ccccc2)cc(C(=O)Nc2ccc(C(=O)O)cn2)c1`, for which the Potency result in experiment [1], in experiment [2], in [3], in experiment [4] and in [5] was “inactive” in each case.
For the compound `Oc1cccc(Nc2ccnc3cc(-c4cccc(CN5CCOCC5)c4)sc23)c1`, the Potency was 7.31 µM (active) in [1], 8.2 µM (active) in experiment [2], 1.64 µM (active) in experiment [3] and 1.46 µM (active) in [4]. Besides, in experiment [5], the Potency result was “inactive”.
For `CC1=CC(=O)C(C(C)C)=C/C1=N/OC(=O)c1ccccc1C`, the Potency entry in experiment [1], in experiment [2] and in [5] was “inactive” in each case. Besides, the Potency in [3] is 8.2 µM (active); in [4], 11.6 µM (active).
`CCN(CC)CCNC(=O)c1c(C)[nH]c(/C=C2\C(=O)Nc3ccc(Cl)cc32)c1C`: the Potency in experiment [1] was 16.4 µM (active); in experiment [2], 18.4 µM (active); in experiment [3] it was 2.59 µM (active); in [4], 2.91 µM (active). Besides, the Potency entry in experiment [5] is “inactive”.
For `O=C1OC(/C=C/c2ccccc2)=NC/1=C\c1cccnc1`, in that order: “inactive”, “inactive”, “inactive”, “inactive” and “inactive”.
Regarding `CCCCCCCCCCCCCC#CC(=O)[C@@H]1COC(C)(C)N1C(=O)OC(C)(C)C`, the Potency entry in experiment [1], in experiment [2] and in experiment [5] was “inactive” each time. For the same compound, the Potency is 13 µM (active) in [3] and 16.4 µM (active) in [4].
Consider `CC(C)C(=O)OC[C@@]1(N=[N+]=[N-])O[C@@H](n2ccc(N)nc2=O)[C@H](OC(=O)C(C)C)[C@@H]1OC(=O)C(C)C`, for which the Potency result in [1], in [2], in experiment [3] and in experiment [4] was “inactive” throughout. Besides, the outcome in [10] is “inactive”.
Consider `Cc1ccc(OCCSc2ncccn2)c(Br)c1`, for which the Potency result in experiment [1], in [2], in [3], in experiment [4] and in experiment [5] was “inactive” throughout.
As for `O=C(NCCO)c1cc(C(=O)NCCO)cc(C(=O)NCCO)c1`, the Potency result in [1], in experiment [2], in [3], in experiment [4] and in experiment [5] was “inactive” each time.
`CC(C)CN(CC(=O)N(CCCN1CCCC1=O)CC(N)=O)C(=O)CNCCc1ccccc1F`: the Potency entry in [1], in experiment [2], in experiment [3], in experiment [4] and in experiment [5] was “inactive” throughout.
On to `BrC1C(Br)C(Br)C(Br)C(Br)C1Br` (centres undefined), for which the Potency entry in [1], in experiment [2], in [3], in experiment [4] and in [5] was “inactive” throughout.
Regarding `O=C1NC(=O)C(c2c[nH]c3ccccc23)=C1c1c[nH]c2ccccc12`, the Potency result in experiment [1], in experiment [2] and in experiment [5] was “inactive” in each case. Moreover, the Potency in experiment [3] is 18.6 µM (active); in [4] it was 20.9 µM (active); in experiment [7], 30.6 µM (active). Moreover, the activity in experiment [6] was -38.2%; in [8], -39.6%; in experiment [9], -46.7%. Further, the Z-AUC in [11] was 1.34 (inactive); in experiment [11] (setting [14]) it was 0.607; in [11] (measured here: PEO4 Z-AUC) it was 0.134.
In the case of `CC/C=C\CC1C(=O)CCC1CC(=O)OC` (centres undefined), the Potency result in experiment [1], in experiment [2], in [3], in [4] and in [5] was “inactive” each time.
For `Cn1cc(-c2cc(Oc3cc(F)c(NC(=O)C4(C(=O)Nc5ccccc5)CC4)cc3F)ccn2)cn1`, the Potency in experiment [1] was 18.4 µM (active); in experiment [12] it was 29.4 µM (active); in [3] it was 9.34 µM (active); in experiment [4] it was 13.2 µM (active). Further, the Potency result in [5] and in experiment [13] was “inactive” each time. Further, the Z-AUC is 0.797 (inactive) in experiment [11], -0.238 in [11] (setting [14]) and 0.178 in [11] (measured here: PEO4 Z-AUC).
As for `CSc1nc(N)cc(Oc2ccc(-c3nc(Nc4cccc(C(F)(F)F)c4)n[nH]3)cc2)n1`, the Potency is 4.61 µM (active) in experiment [1], 5.8 µM (active) in experiment [2], 1.64 µM (active) in experiment [3] and 1.3 µM (active) in experiment [4]. Moreover, in experiment [5], the Potency entry is “inactive”.

The values are drawn from PubChem BioAssay (NCATS).
